The list is not random: actives were taken first. Their share in the collection is about 10%.
p97 inhibitor: inhibitors of human p97 ATPase, primary screen, biochemical. Transitional endoplasmic reticulum ATPase (Homo sapiens), P55072. recombinant p97 ATPase, Kinase-Glo ATP luminescence, 3 h. inhibition, % at 8 µM. hit rate 0.42% among 220,000; in the data active = inhibition above about 15%;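 also: 0% = DMSO vehicle and 100% = wells lacking enzyme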
Target sequence (P55072 whole entry, looked up): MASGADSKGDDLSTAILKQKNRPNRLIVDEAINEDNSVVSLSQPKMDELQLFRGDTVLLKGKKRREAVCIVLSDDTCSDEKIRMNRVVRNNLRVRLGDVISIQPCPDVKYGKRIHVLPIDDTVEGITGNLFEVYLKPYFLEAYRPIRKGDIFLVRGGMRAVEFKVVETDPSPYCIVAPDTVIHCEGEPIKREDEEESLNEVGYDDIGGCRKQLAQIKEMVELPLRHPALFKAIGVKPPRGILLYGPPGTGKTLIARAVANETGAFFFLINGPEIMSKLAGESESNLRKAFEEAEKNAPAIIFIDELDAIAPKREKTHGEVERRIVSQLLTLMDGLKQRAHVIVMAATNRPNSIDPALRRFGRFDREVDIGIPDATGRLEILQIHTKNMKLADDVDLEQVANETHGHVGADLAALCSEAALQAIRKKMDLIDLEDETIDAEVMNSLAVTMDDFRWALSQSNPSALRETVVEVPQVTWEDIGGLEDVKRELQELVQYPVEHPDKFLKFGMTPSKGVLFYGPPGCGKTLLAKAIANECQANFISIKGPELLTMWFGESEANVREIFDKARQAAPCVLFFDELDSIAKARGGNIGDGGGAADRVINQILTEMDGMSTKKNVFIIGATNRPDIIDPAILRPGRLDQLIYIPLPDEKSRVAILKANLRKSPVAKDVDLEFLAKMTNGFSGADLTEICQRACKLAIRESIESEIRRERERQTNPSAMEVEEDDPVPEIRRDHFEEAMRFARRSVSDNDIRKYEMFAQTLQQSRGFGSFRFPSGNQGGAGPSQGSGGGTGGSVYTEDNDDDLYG
INS promoter inh: inhibitors of insulin promoter-driven GFP, primary screen, imaging, TRM-6 cells (human fetal islet line), eGFP reporter, cell count; reporter expression induced with tamoxifen; inhibition, % at 2 µM; hit rate 0.9% among 130,000;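 active = inhibition above the mean plus 3 SD, with well images judged a real hit on visual review, cut at about 60% in these data, passing the limit was not always enough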
ROMK mod: ROMK potassium channel modulators, primary screen, cell-based, thallium flux, MLSMR library | ATP-sensitive inward rectifier potassium channel 1 (Homo sapiens), P48048 | Tet-inducible ROMK, thallium flux fluorescence; actives lie on both sides | B-score at 10 µM | hit rate 2% among 130,000;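 active = signal ratio slope over the read window, or its plate-corrected B-score, at least 3 SD from the plate mean, either direction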;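 also: B-score of the F/F0 ratio slope over 7 to 12 s after thallium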
HCT116 PTEN-null: growth suppression of PTEN-null HCT116, primary screen, cell-based, CellTiter-Glo | HCT116 PTEN-null viability, 60 h; active compounds read low | viability, % at 10 µM | hit rate 1.2% among 140,000;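 active = viability at or below a set limit, 4 SD under the median of all tested compounds, cut at about 3.7% in these data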;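 also: PTEN knockout HCT116 line with beta catenin targeted HCT116 as companion control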
Lmaj promast: Leishmania major promastigote growth inhibition, primary screen. Leishmania major promastigotes, resazurin fluorescence viability. hit rate 9% among 200,000. inhibition, % at 10 µM. AID 1063, 2008; in the data active = inhibition above about 50%;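 also: promastigotes grown with compound for 44 hours at 28 °C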
HCT116 bCat-KO: primary screen for growth suppressors in beta-catenin knockout HCT116 cells (colon tumor, human). HCT116 beta-catenin knockout viability, CellTiter-Glo, 60 h; active compounds read low. viability, % at 10 µM. hit rate 1.5% among 140,000. AID 818, 2007;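 active = viability at or under a set limit, the compound median less 4 SD, cut at about 6% in these data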;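 also: 0% = Hyamine 1622 control at 20 µM and 100% = untreated cell control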
Starred values were filed as active, the others as inactive; / = not tested or not shown.

SMILES | p97 inhibitor | INS promoter inh | ROMK mod | HCT116 PTEN-null | Lmaj promast | HCT116 bCat-KO
CCCCNC(=O)NNC(=O)COc1cccc(C)c1C | 0 | 16 | -0.01 | 101 | -7 | 84
Cc1ccc(S(=O)(=O)c2cc3ccccc3oc2=Nc2ccc3c(c2)OCCO3)cc1 | 0 | -21 | / | 89 | 98* | 91
COc1ccc(C(=O)NCC(=O)OCC(=O)Nc2cccc(S(=O)(=O)N3CCCC3)c2)cc1 | 2 | / | / | / | / | /
N#C/C(=C\c1ccc(OC(F)F)cc1)C(=O)N1CCCCC1 | 0 | / | / | / | / | /
CCCCn1c(=O)[nH]c(=O)c2c1nc(-c1cc3c(cc1Br)OCO3)n2C | 8 | 25 | -0.26 | / | 2 | /
O=C(CN1CCOc2ccccc21)NCc1ccc(F)cc1 | 5 | 60* | -0.099 | 93 | -8 | 98
COc1ccccc1C1(CC(=O)O)CCOC(C(C)C)C1 (centres undefined) | -2 | -23 | / | 90 | -4 | 77
Cc1cc(C(=O)COC(=O)c2ccc[nH]c2=O)c(C)n1-c1ccc(Br)cc1 | 0 | -39 | -0.83 | 92 | 8 | 85
Cc1ccc(S(=O)(=O)NCC2CCC(C(=O)NCc3ccc4c(c3)OCO4)CC2)cc1 (centres undefined) | -2 | 10 | -0.29 | 87 | -3 | 88
COc1ccc(Cc2[nH]n3c(=O)cc(C)nc3c2-c2ccccc2)cc1 | 3 | -12 | -0.012 | / | 2 | /
CC(C)[C@@H]1NC(=O)c2cc([N+](=O)[O-])cc(I)c2NCC[C@@H](C(N)=O)NC(=O)[C@H](CO)NC1=O | 18* | -32 | -0.32 | 95 | -5 | 98
CCn1cc(-c2cc(C(=O)O)c3ccccc3n2)cn1 | -13 | 0 | 0.51 | / | -5 | /
CCN(CC)S(=O)(=O)c1ccc(N2CCOCC2)c(NC(=O)Cc2cccc3ccccc23)c1 | 1 | -62 | -1.6 | 90 | 95* | 88
CCC(c1nnnn1Cc1ccccc1)N(Cc1ccco1)Cc1cc2cc(OC)ccc2[nH]c1=O (centres undefined) | -2 | / | / | 45 | 18 | 35
O=C(CN(Cc1ccccc1)S(=O)(=O)c1ccc(S(=O)(=O)N2CCOCC2)cc1)Nc1ccccc1 | 4 | / | / | 105 | -4 | 96
COc1cccc(C(=O)/C=C/Nc2ccc(NC(C)=O)cc2)c1 | -1 | -18 | 0.27 | 97 | -12 | 94
CC(=O)c1ccc(Sc2nnnn2-c2ccccc2)c([N+](=O)[O-])c1 | 6 | 34 | / | 6 | 100* | 5.7*
COc1c(OC(C)=O)ccc(/C=C/c2ccc3cccc(OCc4ccccc4)c3n2)c1[N+](=O)[O-] | -3 | -52 | 0.14 | 52 | 62* | 56
CC(C)c1cc(C(N)=O)c(NC(=O)c2cccc(COc3ccc(Cl)cc3)c2)s1 | -1 | -14 | -0.16 | 31 | 96* | 26
Cc1nn(C)cc1CN1CCCC(C(=O)c2ccc(-c3ccccc3)cc2)C1 (centres undefined) | -2 | / | -0.46 | / | 90* | /
FC(F)(F)c1ccc2c(c1)nc1n2CCCC1 | -4 | 73* | / | 97 | -6 | 87
O=C(NC(=O)c1cnccc1C(F)(F)F)Nc1ccccc1 | 2 | / | / | / | / | /
Cc1ccc2nc(NC(=O)CN(C)S(=O)(=O)c3ccc(Br)s3)sc2c1 | 4 | 66* | 0.1 | 21 | 99* | 22
O=C(COC(=O)Cc1ccc(-c2ccccc2)cc1)NCc1ccccc1 | -1 | -13 | 0.069 | 96 | -7 | 97
COc1cc(CCC(C)=O)ccc1OC(=O)c1c(F)cccc1Cl | -1 | / | / | / | / | /
SMILES | p97 inhibitor | INS promoter inh | ROMK mod | HCT116 PTEN-null | Lmaj promast | HCT116 bCat-KO
COc1ccc(CNC(=O)CSCc2ccccc2Cl)cc1 | -3 | -67 | / | 95 | -8 | 98
FC(F)Sc1ccc(NC(=S)NCc2ccccc2)cc1 | -1 | / | -0.96 | / | 20 | /
CCN(CC)c1nc(-c2ccccn2)nc(-c2ccccc2)c1C#N | 2 | / | -1.1 | / | 71* | /
Cc1nc(CSc2nnc(C)s2)cs1 | 3 | 62* | -0.0066 | 91 | -10 | 94
O=C(NC(c1ccccc1)c1ccccc1)c1cccc(S(=O)(=O)NCc2ccccc2)c1 | 5 | / | 0.23 | 53 | 10 | 58
O=C(OCCNc1nc(-c2ccccc2)nc2ccccc12)c1ccncc1 | -5 | / | 0.031 | / | 72* | /
CCN1CCN(c2nc3c(c(=O)n(C)c(=O)n3C)n2Cc2cccc3ccccc23)CC1 | -3 | -362 | -0.45 | 75 | 13 | 74
COc1cc2[nH]c(=S)nc(NCCc3ccc(C)cc3)c2cc1OC | 2 | 20 | -0.014 | / | 97* | /
Cc1onc(-c2ccccc2)c1C(=O)OCC(=O)Nc1cc(S(=O)(=O)N2CCOCC2)ccc1Cl | -3 | -150 | -2.1 | / | 24 | /
CC1(C)C2C/C(=N\O)C(C)(/[N+]([O-])=C/c3cccc([N+](=O)[O-])c3)CC21 (centres undefined) | 0 | / | -0.011 | / | 8 | /
COc1ccc(CN(C(=O)CSc2nnc(-c3ccccc3C)o2)c2ccc(F)cc2)cc1 | -12 | -128 | / | 79 | 15 | 78
CCCCOc1ccc(S(=O)(=O)N2CCCCCC2)cc1 | 2 | -150 | / | 67 | 7 | 64
Cc1ccc(Nc2nc(N)c([N+](=O)[O-])c(NCc3ccco3)n2)cc1C | 1 | 4 | 0.27 | 38 | 70* | 38
Cc1[nH]c2ccccc2c1C(=O)CSc1nc2cc(S(=O)(=O)N3CCCCC3)ccc2o1 | 4 | / | / | 54 | 55* | 46
Cc1cccc(N2C(=O)CSC23CCCCC3)c1 | -1 | -20 | -0.15 | / | 9 | /
CCCCC(=O)OCc1nc(N)nc(Nc2ccccc2C)n1 | -7 | 8 | -0.063 | 98 | 63* | 89
CCn1cc(C(=O)O)c(=O)c2cc(F)c(N/N=C/c3ccccc3[N+](=O)[O-])cc21 | -6 | / | / | 5 | 78* | 4.1*
CCOC(=O)c1ccc(Nc2sc(C(=O)c3cccc([N+](=O)[O-])c3)c(N)c2C#N)cc1 | 0 | / | / | / | / | /
CCN(Cc1ccccc1)C(c1ccccn1)c1nnnn1C(C)(C)CC (centres undefined) | -1 | -25 | 0.92 | 48 | 25 | 46
O=[N+]([O-])c1ccc(Nc2ccccc2)nc1 | 7 | 54 | -0.78 | 97 | 56* | 98
O=C(NNc1ccccc1C(F)(F)F)c1sccc1Br | 7 | / | / | / | / | /
COc1cccc(CN2CCNC(=O)C2CC(=O)NCCCn2ccnc2)c1 (centres undefined) | 4 | / | / | / | / | /
Cc1ccc(CN2C(=O)c3ccccc3NC2c2ccccn2)cc1 (centres undefined) | -1 | -43 | / | / | 63* | /
O=C(N/N=C/c1ccc([N+](=O)[O-])s1)C(O)c1ccccc1 (centres undefined) | 5 | -18 | -0.64 | 1.0* | 100* | 0.8*
OCCN1CCN(Cc2cc(Br)cc(Br)c2O)CC1 | 3 | 10 | / | 99 | 8 | 104
CC1CCN(C(=O)COC(=O)[C@H](C)NS(=O)(=O)/C=C/c2ccccc2)CC1 | 1 | -23 | 0.67 | 96 | -1 | 98
O=C(NN1C(=O)C2C3c4ccccc4C(c4ccccc43)C2C1=O)C1CC1 (centres undefined) | 0 | / | / | / | -5 | /

Assay outcomes as filed in PubChem.
